Among the test systems are DU-145 prostate; K-562 leukemia; MALME-3M melanoma; MDA-MB-231 breast; RXF 393 renal; SF-268 CNS; SF-295 CNS; SF-539 CNS; UACC-257 melanoma; M14 melanoma; HCT-15 colon; HT29 colon; SNB-75 CNS; SNB-19 CNS; PC-3 prostate; SK-MEL-5 melanoma; UACC-62 melanoma; LOX IMVI melanoma; SK-MEL-28 melanoma; U251 CNS.
What all share (experiment): NCI-60 one-dose screen, 48 h (100 = growth as untreated, 0 = no growth, -100 = all killed)
What all share (conditions): 10 µM unless noted

Each structure is given as a SMILES string. This is part of a sample that, as a whole, favours compounds with a hit. Of some 83,000 tested, about 20% had one in any assay.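 96-well plates, one dose, 48 hours. Percent growth reported; active if below 10.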 A number with no mark means an inactive call. Calls of active or inactive are those of the source.

Regarding `O=C1NC(=O)C(CC(=O)n2c(-c3ccccc3)nc3ccccc32)C(=O)N1`, the growth with DU-145 prostate is 108%; in the experiment with K-562 leukemia, 106%; with MALME-3M melanoma, 116%; in the experiment on MDA-MB-231 breast, 98.9%; in the experiment on RXF 393 renal it was 101%; in the experiment on SF-268 CNS, 99%. The growth in the experiment with SF-295 CNS was 97.3%; in the experiment on SF-539 CNS, 95.1%; in the experiment on UACC-257 melanoma it was 112%; in the experiment with M14 melanoma, 108%; in the experiment with HCT-15 colon, 100%; in the experiment with HT29 colon, 111%. The growth is 71.1% in the experiment with SNB-75 CNS; 89.6% in the experiment with SNB-19 CNS; 100% in the experiment on PC-3 prostate; 101% in the experiment on SK-MEL-5 melanoma; 94.3% in the experiment with UACC-62 melanoma; 97.2% with LOX IMVI melanoma. In the experiment with SK-MEL-28 melanoma, the growth was 108%.
As for `CCCCN(CCCC)Cc1c(C)[nH]c2cc(OC)ccc2c1=O`, the growth in the experiment on DU-145 prostate was 106%; with K-562 leukemia, 98%; in the experiment on MALME-3M melanoma it was 98%; with MDA-MB-231 breast it was 104%; in the experiment with RXF 393 renal it was 108%; in the experiment with SF-268 CNS, 95.5%. Further, the growth with SF-295 CNS was 98.3%; in the experiment with SF-539 CNS, 110%; with UACC-257 melanoma it was 94.5%; in the experiment with M14 melanoma, 102%; with HCT-15 colon it was 107%; in the experiment with HT29 colon, 93.9%. The growth is 89.5% in the experiment on SNB-75 CNS; 98.5% with U251 CNS; 85.2% in the experiment on PC-3 prostate; 101% in the experiment with SK-MEL-5 melanoma; 101% with UACC-62 melanoma; 97.1% in the experiment on LOX IMVI melanoma. The growth with SK-MEL-28 melanoma was 112%.
In the case of `COc1ccc(-c2cc(C(=O)N=Nc3c(O)[nH]c4ccccc34)no2)cc1`, the growth was 104% in the experiment with DU-145 prostate; 90.7% in the experiment on K-562 leukemia; 102% in the experiment with MALME-3M melanoma; 96.9% in the experiment with MDA-MB-231 breast; 102% in the experiment with RXF 393 renal; 99.4% in the experiment on SF-268 CNS. For the same compound, the growth with SF-295 CNS was 102%; with SF-539 CNS, 100%; in the experiment with UACC-257 melanoma, 114%; in the experiment with M14 melanoma it was 101%; in the experiment with HCT-15 colon it was 104%; in the experiment with HT29 colon it was 99.5%. Moreover, the growth in the experiment with SNB-75 CNS was 66.5%; with SNB-19 CNS it was 91.5%; in the experiment with PC-3 prostate, 97.5%; in the experiment with SK-MEL-5 melanoma, 98.9%; in the experiment with UACC-62 melanoma, 100%; in the experiment with LOX IMVI melanoma it was 99.7%. The growth in the experiment with SK-MEL-28 melanoma was 109%.
`COc1c(Cl)cc(Cl)cc1Cl`: the growth was 111% with DU-145 prostate; 96.2% in the experiment with K-562 leukemia; 143% in the experiment on MALME-3M melanoma; 92.2% with MDA-MB-231 breast; 121% in the experiment on RXF 393 renal; 107% in the experiment with SF-268 CNS. In addition, the growth is 103% with SF-295 CNS; 111% in the experiment on SF-539 CNS; 122% in the experiment with UACC-257 melanoma; 116% with M14 melanoma; 116% with HCT-15 colon; 108% with HT29 colon. Also, the growth with SNB-75 CNS was 116%; with SNB-19 CNS, 103%; in the experiment on PC-3 prostate, 111%; in the experiment with SK-MEL-5 melanoma it was 109%; in the experiment on UACC-62 melanoma, 100%; in the experiment with LOX IMVI melanoma, 107%. In the experiment on SK-MEL-28 melanoma, the growth is 127%.
Regarding `O=C(/C=C/c1ccc(Cl)cc1)c1ccc(O)c(CN2CCN(c3cc4c(cc3F)c(=O)c(C(=O)O)cn4C3CC3)CC2)c1`, the growth in the experiment with DU-145 prostate was 63.5%; in the experiment on K-562 leukemia, 50.7%; in the experiment with MALME-3M melanoma it was 59.8%; with MDA-MB-231 breast it was 77.2%; in the experiment on RXF 393 renal, 45.4%; in the experiment with SF-268 CNS, 42%. For the same compound, the growth was 45% in the experiment on SF-295 CNS; 53.5% in the experiment on SF-539 CNS; 90.2% in the experiment with UACC-257 melanoma; 52.6% with M14 melanoma; 45.4% with HCT-15 colon; 33.8% in the experiment with HT29 colon. Besides, the growth in the experiment on SNB-75 CNS was 4.51% (active); in the experiment on SNB-19 CNS, 33.2%; in the experiment on PC-3 prostate, 47.3%; in the experiment with SK-MEL-5 melanoma, 29.8%; in the experiment on UACC-62 melanoma, 38.2%; with LOX IMVI melanoma, 38.6%. In the experiment with SK-MEL-28 melanoma, the growth is 62.1%.
As to `CCCCNP1(NCCCC)=NP(NCCCC)(NCCCC)=NP(NCCCC)(NCCCC)=NP(NCCCC)(NCCCC)=N1`, the growth in the experiment on DU-145 prostate is 16.5%; in the experiment with K-562 leukemia, -26.4% (active); in the experiment on MALME-3M melanoma, -18.1% (active); in the experiment on MDA-MB-231 breast it was -20.9% (active); in the experiment with RXF 393 renal, 16.5%; in the experiment with SF-268 CNS, 25.8%. Also, the growth with SF-295 CNS was -25% (active); in the experiment with SF-539 CNS, 34%; in the experiment on UACC-257 melanoma, -22.5% (active); in the experiment on M14 melanoma, 11.8%; with HCT-15 colon it was 99.3%; with HT29 colon, 11.9%. Further, the growth is 8.44% (active) with SNB-75 CNS; 11% in the experiment with U251 CNS; -6.45% (active) with PC-3 prostate; -93.8% (active) with SK-MEL-5 melanoma; 20.3% in the experiment on UACC-62 melanoma; 1.62% (active) with LOX IMVI melanoma. In the experiment with SK-MEL-28 melanoma, the growth is 37.4%.
`COc1ccc(-c2nn(-c3ccccc3)cc2/C=C2\SC(=O)NC2=O)cc1`: the growth in the experiment with DU-145 prostate was 109%; with K-562 leukemia, 86.7%; with MALME-3M melanoma, 112%; in the experiment on MDA-MB-231 breast, 84.4%; with RXF 393 renal it was 114%; with SF-268 CNS, 96.9%. In addition, the growth in the experiment with SF-295 CNS is 92%; in the experiment with SF-539 CNS, 96.8%; with UACC-257 melanoma it was 110%; in the experiment on M14 melanoma it was 102%; in the experiment on HCT-15 colon, 89.4%; in the experiment with HT29 colon, 114%. For the same compound, the growth with SNB-75 CNS was 66.3%; with SNB-19 CNS, 89.2%; in the experiment with PC-3 prostate, 99.6%; with SK-MEL-5 melanoma, 83.1%; in the experiment on UACC-62 melanoma, 89.2%; with LOX IMVI melanoma it was 59%. Moreover, the growth in the experiment on SK-MEL-28 melanoma was 112%.
With `O=S(=O)(Nc1ccc(F)c(Cl)c1)c1ccc(-c2cnc(C3CC3)o2)cc1`, the growth in the experiment on DU-145 prostate is 16.3%; with K-562 leukemia, 15.4%; in the experiment with MALME-3M melanoma, 45%; in the experiment with MDA-MB-231 breast, 36.2%; in the experiment on RXF 393 renal it was -9.55% (active); with SF-268 CNS it was 52.2%. Besides, the growth in the experiment on SF-295 CNS is 5.73% (active); with SF-539 CNS, -14.7% (active); in the experiment on UACC-257 melanoma, 48.2%; in the experiment with M14 melanoma it was 24.8%; in the experiment with HCT-15 colon, 22.3%; with HT29 colon, -3.16% (active). In addition, the growth is -14.4% (active) in the experiment on SNB-75 CNS; 49.3% with SNB-19 CNS; 24.9% in the experiment on PC-3 prostate; 6.59% (active) with SK-MEL-5 melanoma; 28.3% in the experiment with UACC-62 melanoma; 42.8% in the experiment on LOX IMVI melanoma. Besides, the growth with SK-MEL-28 melanoma was 62.5%.

Source of the values: PubChem BioAssay (NCI).
